Measured values: PubChem BioAssay AID2116 (The Scripps Research Institute Molecular Screening Center, 2009)
The source made the active and inactive calls. The rule behind the calls is not given here.

Biological target: Mucolipin-3 (Homo sapiens) (UniProt Q8TDD5)
Experiment: activators of mucolipin-3 and mucolipin-2 – cell-based, patch clamp, Fura-2 profiling panel (AID 2116)
Conditions: HEK293 cells expressing TRPML3-YFP, TRPML3 Fura-2 Imaging; Fura-2 340/380 ratio change, at 10 µM, stronger effect = higher value

Sequence of Mucolipin-3 (Homo sapiens) (Q8TDD5 whole entry, looked up): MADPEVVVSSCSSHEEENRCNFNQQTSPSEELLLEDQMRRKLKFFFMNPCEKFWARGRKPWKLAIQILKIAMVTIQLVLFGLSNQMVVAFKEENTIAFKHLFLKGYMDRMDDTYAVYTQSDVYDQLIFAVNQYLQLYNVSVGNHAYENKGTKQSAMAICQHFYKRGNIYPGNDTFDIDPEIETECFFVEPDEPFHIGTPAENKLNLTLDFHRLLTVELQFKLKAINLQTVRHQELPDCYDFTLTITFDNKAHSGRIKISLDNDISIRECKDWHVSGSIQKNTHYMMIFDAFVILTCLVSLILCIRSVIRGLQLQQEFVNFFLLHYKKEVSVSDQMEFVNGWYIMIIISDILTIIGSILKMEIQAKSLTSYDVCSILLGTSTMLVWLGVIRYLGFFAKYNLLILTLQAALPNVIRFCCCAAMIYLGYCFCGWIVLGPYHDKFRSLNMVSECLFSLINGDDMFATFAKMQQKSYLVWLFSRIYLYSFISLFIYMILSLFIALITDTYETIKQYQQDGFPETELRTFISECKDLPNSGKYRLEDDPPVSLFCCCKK

`O=S(=O)(NC1CCCCC1N1CCOCC1)c1ccc(Cl)cc1` (stereo not given) was tested, and the delta F ratio was 1.38 and the outcome was “active; no effect on six other TRP channels”.

`Cc1ccc(N2CCN(S(=O)(=O)N3CCCCC3)CC2)c(C)c1` was tested, and the delta F ratio was 0.99 and the outcome was “active; no effect on six other TRP channels”.

With `O=S(=O)(Nc1ccccc1N1CCCCC1)c1ccc(Cl)s1` the delta F ratio was 1 and the outcome was “active; no effect on six other TRP channels”.

With `Cc1ccc(S(=O)(=O)Nc2ccccc2-c2ccccc2)cc1` the delta F ratio was 0.51 and the outcome was “active; no effect on six other TRP channels”.

For `O=S(=O)(Nc1ccccc1N1CCOCC1)c1ccc(Cl)s1`, the delta F ratio was 0.93 and the outcome was “active; no effect on six other TRP channels”.
